Values joined by “and” are separate entries in the source; they are usually repeats but may differ in a detail not shown here. Equal values may be shown once. About 5,900 (0.91%) of roughly 650,000 compounds were called active. Rule as the data show it: active = inhibition above about 50%; inactive = the rest. Shown is part of a subset that was picked to be rich in actives. Where a structure was tested more than once in an assay, its records may differ in their call.
Each compound was assayed against Microphthalmia-associated transcription factor (Homo sapiens) (UniProt O75030) (assay: MITF inhibitors, primary screen, biochemical, AlphaScreen, human (AID 1259374;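 also: 0% = vehicle wells with protein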)). Settings: AlphaScreen MITF homodimerization, bead proximity signal; at 2.6 µM; stronger effect = higher value.
Microphthalmia-associated transcription factor (Homo sapiens), sequence (O75030 whole entry, looked up): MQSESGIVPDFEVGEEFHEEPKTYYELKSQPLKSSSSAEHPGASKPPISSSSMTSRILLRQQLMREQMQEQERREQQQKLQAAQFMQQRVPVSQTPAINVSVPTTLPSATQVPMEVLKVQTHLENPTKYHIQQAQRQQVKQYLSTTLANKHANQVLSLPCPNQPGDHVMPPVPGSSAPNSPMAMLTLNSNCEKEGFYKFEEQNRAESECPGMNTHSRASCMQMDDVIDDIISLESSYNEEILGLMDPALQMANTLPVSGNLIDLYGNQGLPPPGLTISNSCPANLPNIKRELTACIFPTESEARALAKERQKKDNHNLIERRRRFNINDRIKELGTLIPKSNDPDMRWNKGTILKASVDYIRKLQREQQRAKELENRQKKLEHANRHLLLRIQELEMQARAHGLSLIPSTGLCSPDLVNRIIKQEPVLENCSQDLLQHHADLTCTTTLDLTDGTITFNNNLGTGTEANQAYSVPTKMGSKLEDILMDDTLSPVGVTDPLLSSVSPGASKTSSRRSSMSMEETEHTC

SMILES | inhibition
CCOc1ccc(C(=O)Nc2cccc(-c3nc4cc(C)cc(C)c4o3)c2)cc1[N+](=O)[O-] | 8.35% (inactive)
Cc1cccc(CNc2ncnc3sc(C(=O)N(C)C4CCOC4)c(C)c23)n1 (stereo not given) | -1.76% (inactive)
O=C1O/C(=C(\c2cccc3ccccc23)[N+](=O)[O-])c2ccccc21 | 7.98% (inactive)
CCCNCc1nc(-c2ccc(OC)c(OC)c2)no1 | 11.7% (inactive)
CCOc1ccccc1CN1CCN(Cc2cccnc2)CC1CCO (stereo not given) | 8.25% (inactive)
CCOC(=O)COc1cccc2c1CCN(Cc1ccccc1)C2=O | -3.19% (inactive)
CC(C)C(c1nnnn1C(C)C)N1CCN(c2ccccc2F)CC1 (stereo not given) | 7.59% (inactive)
c1cc2c(cc1Cn1nnnc1CN1CCN(C3CCCC3)CC1)OCO2 | 7.92% (inactive)
COc1ccc(Br)cc1CN1CCN(C(=O)c2cccnc2)CC1 | 88.2% (active)
O=C(O)C1Nc2ccc(Cl)cc2C2C=CCC12 (stereo not given) | 77% (active)
Cc1ccc(C)n1C(Cc1ccccc1)C(=O)O (stereo not given) | 66.9% (active)
COc1ccccc1-n1cnnc1SCC(=O)Nc1sc2c(c1C#N)CCCC2 | -6.73% (inactive)
CCCCNC(=O)c1ccc(-n2nnc3ccccc3c2=O)cc1 | 5.61% (inactive)
CN(C(=O)c1ccccc1)c1cccc(N)c1 | -4.8% (inactive)
CCOc1cc(CN2CCN(Cc3cccc(OC)c3)C(CCO)C2)ccc1O (stereo not given) | -2.92% (inactive)
Cc1ccc(-c2c(C(=O)O)nnn2-c2nonc2N)cc1 | 3.35% (inactive)
COc1cc(CN2CCC(O)CC2)ccc1OCc1ccccc1 | -15% (inactive)
O=C(C1CCN(c2nc3ccccc3n3cccc23)CC1)N1CCN(c2ccccn2)CC1 | 10.7% (inactive)
c1cc2c(cc1CN1CCN(C3CCCC3)CC1)OCO2 | 62.8% (active)
O=C1c2ccccc2C(O)N1Cc1ccccc1 (stereo not given) | 3.72% (inactive)
COc1ccc(CN2CCC3(CC2)c2ccccc2[C@@H](NC(=O)CSC)[C@@H]3OC)cc1 | 5.12% (inactive)
CN(C)c1cccc(Nc2nccn3c(-c4cccc(Cl)c4)cnc23)c1 | -23.8% (inactive)
O=C(O)CN1C(=O)/C(=C\c2ccc(O)c(Br)c2)SC1=S | 17.2% (inactive)
CCCCc1ccc(Nc2nc3ccccc3nc2NS(=O)(=O)c2ccc(Cl)cc2)cc1 | 1.24% (inactive)

SMILES | inhibition
CCOC(=O)C1CCCN(Cc2ccc(F)cc2)C1 (stereo not given) | 12.6% (inactive)
COc1cc(/C=N/n2c(-c3ccncc3)n[nH]c2=S)cc(OC)c1OC(C)=O | 6.48% (inactive)
Cc1nc(C(C)N(C)C(=O)Cn2cc(NC(=O)CCOc3ccccc3)cn2)c(C)s1 (stereo not given) | -7.45% (inactive)
COc1cccc(CN2CCN(Cc3ccc(SC)cc3)CC2)c1OC | 41% (inactive)
Cc1ccc(C(=O)NNC(=O)C2Cc3ccccc3CN2C(=O)c2ccco2)cc1 (stereo not given) | 3.81% (inactive)
Cc1ccc(N2C(=O)NC(=O)/C(=C\c3ccc(I)o3)C2=O)cc1C | 41.7% (inactive)
O=C(CN1C(=O)CCC1=O)Nc1ccc(O)c(-c2nc3ccccc3s2)c1 | 0.38% (inactive)
O=C(Cn1c(=O)n(Cc2ccc3c(c2)OCO3)c(=O)c2ncccc21)N1CCc2ccccc21 | 3.95% (inactive)
CCOc1ccc(C(NC(=O)c2cc(OC)c(OC)c(OC)c2)c2cc(Cl)c3cccnc3c2O)cc1 (stereo not given) | 17.1% (inactive)
COc1ccccc1N1C(=O)c2ccc(C(=O)NN3C(=O)c4ccccc4C3=O)cc2C1=O | 11.1% (inactive)
N#Cc1c(-n2ncnc2-c2ccccc2)sc2c1CCCC2 | -14.9% (inactive)
Oc1c(C(c2ccccn2)N2CCOCC2)ccc2cccnc12 (stereo not given) | 75.7% (active)
O=C(CSc1ccc(-c2ccccn2)nn1)Nc1ccccc1 | 49.6% (inactive)
CCN(CC)S(=O)(=O)c1ccc(-c2csc(N3N=C(c4cccc([N+](=O)[O-])c4)CC3c3ccc(F)cc3)n2)cc1 (stereo not given) | 3.98% (inactive)
CC1(C)CC(=O)C2=C(C1)Nc1ccccc1N(C(=O)Cc1ccccc1)C2c1cccc(F)c1 (stereo not given) | 0.57% (inactive)
CCN(CC)c1ccc(NC(=O)CCc2nnc3ccc(N4CCCCC4)nn23)c(C)c1 | 15.7% (inactive)
CCOc1ccccc1N1C(=O)c2nccnc2C1=O | 1.76% (inactive)
COc1cccc(/C=C(\C#N)c2nc3ccccc3[nH]2)c1OCc1ccc(Cl)cc1Cl | 52.7% (active)
Cc1cc(C(C)(C)C)ccc1OCCOCCNCCN | 5.37% (inactive)
C=CCN1C(=O)/C(=C\c2cc(OC)c(O)c([N+](=O)[O-])c2)C(=O)NC1=S | 57.5% (active)
COC(=O)c1ccc(N2CCOCC2)c([N+](=O)[O-])c1 | 10.3% (inactive)
OC1(Cc2ccccc2)CCN(Cc2ccncc2)CC1 | 1.54% (inactive)
COc1ccc(N(CC(=O)N2CCN(C)CC2)S(C)(=O)=O)cc1 | 13.7% (inactive)
CN(CCc1ccccn1)CC(=O)N1CCc2ccccc21 | 93% (active)

SMILES | inhibition
Cc1cc(OCCCN2CCN(Cc3ccccc3)CC2)ccc1[N+](=O)[O-] | 69.8% (active)
CNCC(O)c1ccc(O)c(O)c1 (stereo not given) | 83.8% (active) and -4.84% (inactive) and -7.17% (inactive)
O=[N+]([O-])c1ccc(OCc2nnc(SCCN3CCOCC3)n2-c2ccccc2)cc1 | 53.2% (active)
O=C(Nc1nc(-c2ccc(Br)cc2)cs1)N1CCOCC1 | 6.09% (inactive)
COc1ccc(CN2CCc3nnc(C4CCCO4)n3CC2)c(OC)c1OC (stereo not given) | -1.23% (inactive)
CN(C)CCN1C(=O)C(=O)/C(=C(\O)c2ccc(S(=O)(=O)N(C)C)cc2)C1c1ccc(C(C)(C)C)cc1 (stereo not given) | 13.9% (inactive)
N#C/C(=C(/O)c1cc(-c2ccccc2)nc2ccccc12)c1nc2ccccc2[nH]1 | -0.49% (inactive)
C=CCNCCOCCOc1cc(C)ccc1C(C)(C)C | 65.6% (active)
COc1cc(CN2CCN(Cc3ccc(Cl)cc3)CC2)c([N+](=O)[O-])cc1OC | 65.5% (active)
CC(=O)N1CCc2cc(Br)cc(S(=O)(=O)N3CCN(Cc4ccccc4)CC3)c21 | 13.2% (inactive)
CC(=O)c1cccc(N2C(=O)c3cccnc3C2=O)c1 | 50.6% (active)
O=C(CC1OC(=O)c2ccccc21)OCC(=O)c1ccc(F)cc1 (stereo not given) | 18.3% (inactive)
COc1ccc(CN2CCN(Cc3ccccc3OC)CC2)cc1Br | 77.2% (active)
Clc1cccc(N2CCN(Cc3cccnc3)CC2)c1 | 49.8% (inactive)
COc1cc(C(=O)NC(c2ccccc2Cl)c2cc([N+](=O)[O-])c3cccnc3c2O)cc(OC)c1OC (stereo not given) | 24.9% (inactive)
Cc1ccc(C2=NN3C(=N)/C(=C/c4ccco4)C(=O)N=C3S2)cc1 | -3.9% (inactive)
c1cncc(CCNc2ccc3ncc(-c4cccc5ccccc45)n3n2)c1 | -3.61% (inactive)
COc1ccc(CCCOC(Cn2ccnc2)c2ccc(OC)cc2)cc1 (stereo not given) | -16.1% (inactive) and 0.54% (inactive)
O=C(O)C1CSC(c2cccc(I)c2)N1 (stereo not given) | 10% (inactive)
Cn1c(C(=O)O)c(CC(=O)Nc2ccc(F)cc2)c2ccccc21 | -7.75% (inactive)
CN(C)CC(C)(C)CNCc1nnc(-c2ccccc2)o1 | 56.2% (active)
COc1ccc2c(c1)CC(C(=O)Nc1ccc(-c3cn[nH]c3)cc1OC(C)CN(C)C)CO2 (stereo not given) | 13.3% (inactive)
CCC(C)NCC(=O)Nc1cccc(C)c1C (stereo not given) | -0.21% (inactive)
COCc1nc2ccccc2n1CCc1noc(-c2ccco2)n1 | 82% (active)

SMILES | inhibition
Cc1nc(CSc2ccc(-c3ccco3)nn2)cs1 | 5.98% (inactive)
CCCN1CCC(N2CCN(c3cccc(Cl)c3)CC2)CC1 | 15% (inactive)
COc1cc(CN2CCN(C3CCCC3)C(CCO)C2)cc(OC)c1OC (stereo not given) | -4.18% (inactive)
COc1cc(C(=O)N2CCCC2)c([N+](=O)[O-])cc1OC | 9.4% (inactive)
Cc1ccc(-c2nc(C#N)c(NCCCn3ccnc3)o2)cc1 | -5.46% (inactive)
Cc1ccc(NC(=O)CC[C@H]2CN(Cc3ccncc3)CC[C@H]2N2CCOCC2)cc1 | -7.04% (inactive)
CCCOc1cccc(C(=O)Nc2ccc3oc(-c4cccc5c(Br)cccc45)nc3c2)c1 | 3.22% (inactive)
Cc1ccc(NC(=O)C(C)C2Sc3ccccc3NC2=O)c(C)c1 (stereo not given) | 9.32% (inactive)
CCCNC(=O)N1CCCC(N2CCN(Cc3ccc4c(c3)OCO4)CC2)C1 (stereo not given) | 12.8% (inactive)
Clc1ccc(-c2cc(NCCCn3ccnc3)ncn2)cc1 | 14.7% (inactive)
CCNCc1ccc(OCC(=O)Nc2ccc(OC)cc2)c(OC)c1 | -12.6% (inactive)
Cc1cnc(NCc2ccc3c(c2)OCO3)nc1NCCN1CCOCC1 | 16% (inactive)
CC1CN(c2ccc(/C=C(\C#N)c3nc4ccccc4[nH]3)o2)CC(C)O1 (stereo not given) | -14.4% (inactive)
Cc1nn(-c2ccccn2)c2c1C(=O)/C(=C\Nc1cccc([N+](=O)[O-])c1)CC2 | -6.22% (inactive)
Cc1ccccc1-n1c(=S)sc2c(=O)n(-c3ccccc3)c(SCc3cc(=O)n4cc(Cl)ccc4n3)nc21 | -24.2% (inactive)
CSc1ccccc1NC(=O)c1cc2nc(-c3ccc(Br)cc3)cc(C(F)(F)F)n2n1 | -5.34% (inactive)
CC(NC(=O)Cn1c(C2CC2)nc2ccccc21)C1CC2CCC1C2 (stereo not given) | 5% (inactive)
CC(C)c1ccc(NC(=O)CSc2nnc(CNC(=O)c3ccccc3)n2C)cc1 | 14% (inactive)
COc1ccc(S(=O)(=O)N(C)CC(=O)Nc2ccc(F)cc2F)cc1OC | -13.8% (inactive)
CCOc1ccc(OCCCCNCCO)cc1 | 63.6% (active)
COc1cccc(C(=O)NCCSc2ncc(-c3ccc(C)cc3)[nH]2)c1 | 8.31% (inactive)
O=C(Cn1cncn1)NCCCOc1cccc(CN2CCCCCCC2)c1 | -3.47% (inactive)
O=C(OCCN=C1NS(=O)(=O)c2ccccc21)c1ccc([N+](=O)[O-])cc1 | -14% (inactive)
